Most compounds without a hit are left out; they make up all but 3.9% or so of the library.
SARS 3CLpro inh: SARS-CoV 3CLpro protease inhibitors, primary screen, biochemical, quenched FRET | recombinant SARS-CoV 3CLpro, quenched FRET peptide cleavage | inhibition, % at 6 µM | AID 1706, 2009 | 290,000 tested, 0.14% active; in the data active means inhibition above about 12%
BoNT-F LC inh: BoNT/F light chain protease inhibitors, primary screen, biochemical, flow cytometry, MLPCN library. Botulinum neurotoxin type F light chain protease (Clostridium botulinum). Multiplex microsphere protease cleavage assay. 360,000 tested, 0.22% active. inhibition, % at 10 µM. AID 588497, 2011; in the data active means inhibition above about 35%, passing the limit was not always enough; inconclusive means no clear call, values can overlap the other calls
Bead autofluor: compound fluorescence in toxin protease inhibitor counterscreen. compound autofluorescence counterscreen, microsphere flow cytometry; active compounds read high. 360,000 tested, 3.1% active. fluorescence intensity (test concentration not listed); in the data active means fluorescence intensity above about 16000; inconclusive means no clear call, values can overlap the other calls
Anthrax LF inh2: Bacillus anthracis LF protease inhibitors, primary screen, biochemical, multiplex microsphere, MLPCN library | inhibition, % at 10 µM | multiplex microsphere protease cleavage assay | 360,000 tested, 0.12% active | AID 588501, 2011 | Lethal factor (Bacillus anthracis), P15917
Target sequence (P15917 whole entry, looked up): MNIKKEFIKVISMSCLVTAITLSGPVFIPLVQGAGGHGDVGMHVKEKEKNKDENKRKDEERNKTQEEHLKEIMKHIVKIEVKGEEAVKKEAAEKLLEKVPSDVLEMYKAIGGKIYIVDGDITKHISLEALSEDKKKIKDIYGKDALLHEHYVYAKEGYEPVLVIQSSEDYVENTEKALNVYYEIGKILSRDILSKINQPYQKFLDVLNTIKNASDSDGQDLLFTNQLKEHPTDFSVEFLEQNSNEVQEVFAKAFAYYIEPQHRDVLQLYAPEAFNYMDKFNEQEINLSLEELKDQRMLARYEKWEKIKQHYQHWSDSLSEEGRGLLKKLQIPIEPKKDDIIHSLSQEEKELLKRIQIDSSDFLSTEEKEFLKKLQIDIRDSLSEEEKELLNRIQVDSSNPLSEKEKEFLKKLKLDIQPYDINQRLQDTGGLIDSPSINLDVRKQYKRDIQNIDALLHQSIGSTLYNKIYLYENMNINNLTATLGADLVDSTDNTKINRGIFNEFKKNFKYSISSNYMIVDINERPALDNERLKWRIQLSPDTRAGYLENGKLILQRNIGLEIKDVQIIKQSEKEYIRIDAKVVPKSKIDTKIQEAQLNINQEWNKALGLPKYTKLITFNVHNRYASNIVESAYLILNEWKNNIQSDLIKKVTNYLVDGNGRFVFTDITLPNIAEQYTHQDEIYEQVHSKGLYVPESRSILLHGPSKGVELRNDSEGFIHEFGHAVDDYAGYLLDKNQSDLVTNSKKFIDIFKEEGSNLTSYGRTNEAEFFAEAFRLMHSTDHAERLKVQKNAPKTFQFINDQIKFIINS
CCHFV vOTU inh: CCHFV vOTU protease inhibitors, primary screen, biochemical, Pep-AMC substrate, fluorescence; inhibition, % at 11.5 µM; 370,000 tested, 0.55% active; AID 651958, 2012; in the data active means inhibition above about 30%
BoNT A protease: BoNT/A light chain protease inhibitors, primary screen, biochemical, flow cytometry, MLPCN library; Botulinum neurotoxin type A light chain protease (Clostridium botulinum A str. ATCC 3502); multiplex microsphere protease substrate cleavage; inhibition, % at 10 µM; 360,000 tested, 0.17% active; AID 588499, 2011
Hits are given with their value; . = inactive; ? = inconclusive; / = no result shown. Unless noted, no stated cut-off is given here; in the data, active means inhibition above about 30%; inconclusive means no clear call, values can overlap the other calls; inactive means below that.

SMILES	SARS 3CLpro inh	BoNT-F LC inh	Bead autofluor	Anthrax LF inh2	CCHFV vOTU inh	BoNT A protease
O=C1Nc2ccccc2-c2nnnn2C1N1CCC(Cc2ccccc2)CC1 (centres undefined)	/	/	/	/	.	/
Cc1nn(C(C)c2n[nH]c(=S)n2-c2cccc(Cl)c2)c(C)c1[N+](=O)[O-] (centres undefined)	.	.	18732	.	.	.
COc1ccc(CCNC(=O)c2cc(CC(C)C)on2)cc1OC	.	.	.	.	.	.
Cc1nnc(SCc2ccc3c(c2)OCO3)s1	.	.	21079	.	.	.
C=CCn1c(SCC(=O)Nc2cc(C)nn2-c2ccccc2)nnc1C1CCCCC1	.	.	23513	.	.	?
Cc1cccc(C)c1NC(=O)C1(C)CSCC(=O)N1Cc1cccc(C(F)(F)F)c1 (centres undefined)	/	/	/	/	.	/
CC1(C)NC(=O)N(CCC(=O)Nc2ccc(C(C)(C)C)cc2)C1=O	/	.	.	.	.	.
Cc1ccc(S(=O)(=O)Cc2ccc(C(=O)NCCCN3CCN(C)CC3)o2)cc1	.	.	23094	.	.	?
CC(=O)Oc1ccc2c(=O)c(N3C(=O)c4ccccc4C3=O)c(C)oc2c1	.	.	.	.	.	.
O=c1cc(-c2ccccc2)nc(SCCOc2ccccc2Cl)[nH]1	.	.	.	.	.	.
O=C1CN(C(=O)c2ccccc2)c2ccccc2N1	.	.	.	.	.	.
COC(=O)Nc1ccc(OC)c(OC)c1	.	.	.	.	.	.
CCn1nnnc1-c1ccc(OC)c(S(=O)(=O)NCCc2ccccc2)c1	.	.	19509	.	.	?
O=C(c1cccc(O)c1)N1CCN(C(=O)C2CC2)CC1	/	.	.	.	.	.
COc1ccc2c(c1)Cc1sc(NC(C)=O)nc1-2	.	.	.	.	81	.
COc1ccc2c(c1)c(=O)oc1cc(OCC(=O)N3CCCC(C)C3)ccc12 (centres undefined)	.	.	.	.	.	.
CCOC(=O)C(Cc1ccccc1)(NC(C)=O)C(=O)OCC	.	.	.	.	.	.
Cc1ccc(S(=O)(=O)NC(=O)Nc2ccc(F)cc2)cc1	.	.	16339	.	.	.
Cc1nnc(NC(=O)Cc2ccc(OCc3c(C)noc3C)cc2)s1	.	.	17361	.	.	.
CC1(C)CC(=O)C2=C(C1)NCN(Cc1ccccc1)C2	.	.	16534	.	.	.
O=C(O)CCSc1nnc(SCC(=O)NC2CCS(=O)(=O)C2)s1 (centres undefined)	/	.	.	.	.	.
CCn1c(SCc2nc3ccccc3[nH]2)nnc1-c1ccncc1	.	.	.	.	.	.
NC(=O)CSc1nnc(Cc2cccs2)n1C1CCCCC1	.	.	19288	.	.	.
Cc1cccc(C(=O)N[C@H](C(=O)Nc2nc3ccc(S(C)(=O)=O)cc3s2)C(C)C)c1	.	.	.	.	.	.
Cc1ccc(NS(=O)(=O)c2cc(C(=O)N(C)C3CCN(C)CC3)ccc2Cl)cc1Cl	/	/	/	/	.	/
SMILES	SARS 3CLpro inh	BoNT-F LC inh	Bead autofluor	Anthrax LF inh2	CCHFV vOTU inh	BoNT A protease
COC(=O)[C@]12C[C@H](CC(=O)NCC3CCCCC3)C(=O)N(Cc3ccco3)C1=C[C@H](C1CCCC1)O[C@@H]2C	/	/	/	/	.	/
COc1ccc(NC(=O)CN2CCC(C)CC2)cc1	.	.	17348	.	.	.
CCOC(=O)C1CCCN(CCC(C)c2ccccc2)C1 (centres undefined)	.	.	21853	.	.	.
CC(C)(C)c1nc(NCCN2CCOCC2)c2nnn(Cc3ccccc3Cl)c2n1	.	.	23490	.	.	.
COc1cc(/C=C2\SC(=S)N(CCC(=O)N3CCCCC3)C2=O)cc(OC)c1OC	.	.	.	.	.	30.2
O=C(NNC(=O)c1cccs1)c1ccccn1	/	.	.	.	.	.
O=C(CCCSc1nc2ccccc2[nH]1)N1CCN(c2ccccc2)CC1	.	.	20365	.	.	.
CCOC(=O)/C(=N\Nc1cc(C(F)(F)F)ccc1Cl)N(CC)CC	.	.	20400	.	.	.
C#CCN1CC(N2CCN(CCO)CC2)CS1(=O)=O (centres undefined)	/	/	/	/	.	/
COC(=O)/C(=C\c1ccc2c(c1)c1ccccc1n2C)NC(=O)c1ccccc1	.	.	.	.	.	.
COc1cccc(N2CCN(C(=S)NCc3ccco3)CC2)c1	.	.	16347	.	.	.
COc1ccc(NC(=O)c2cc(-c3cccc(OC)c3)on2)cc1	.	.	.	.	.	.
NC(=O)c1nn(-c2cccc(Cl)c2)c(=O)cc1O	.	.	16281	.	.	.
Cc1ccc(C2N(c3cccc(Cl)c3)C(=O)N3CCCN23)cc1 (centres undefined)	.	?	.	.	.	?
CC(C)CN1C(=O)C[C@@]2(C(=O)N(C)c3ccc(NS(=O)(=O)C4CC4)cc32)C1c1ccccc1 (some centres undefined)	/	/	/	/	.	/
COc1cccc(C2c3c(oc4ccc(Cl)cc4c3=O)C(=O)N2c2cc(C)on2)c1OC (centres undefined)	.	.	16528	.	.	.
Cc1cc(S(=O)(=O)NCc2ccc(S(N)(=O)=O)cc2)c(C)s1	.	.	21825	.	.	.
CC(=O)NC(=O)NC1CSCC1OC(C)=O (centres undefined)	.	.	23409	.	.	?
CCn1c(SCc2nc3ccccc3[nH]2)nnc1-c1cccnc1	.	.	24875	.	.	?
CCOc1ccccc1C(=O)OCC(=O)Nc1ncc(C(F)(F)F)cc1Cl	.	.	21522	.	.	.
O=C(Nc1ccc(N2CCCC2)cc1)c1cccc(Cl)c1	.	.	.	.	.	.
O=C(Nc1ccccc1)Nc1cccc(C(F)(F)F)c1	.	.	.	.	.	.
CCOC(=O)Cc1cc(=O)[nH]c(/N=C(\N)Nc2ccc(C)cc2C)n1	.	.	23280	.	.	.
CC(C)C[C@@H](CN1CCCC1CN1C(=S)NC[C@@H]1Cc1ccc(O)cc1)N1C[C@H](Cc2ccc(O)cc2)N(CC2CCCCC2)C1=S (some centres undefined)	/	.	.	.	.	.
O=C(Cn1nnc(N2CCOCC2)n1)NN=Cc1ccccc1Cl	/	/	/	/	.	/
SMILES	SARS 3CLpro inh	BoNT-F LC inh	Bead autofluor	Anthrax LF inh2	CCHFV vOTU inh	BoNT A protease
CC1(C)C(C=C(Cl)Cl)C1C(=O)N1CCN(c2ccccc2)CC1 (centres undefined)	.	.	22705	.	.	.
O=C(Nc1ccc(OCC(F)(F)C(F)F)c(C(F)(F)F)c1)c1ccccc1	.	.	.	.	.	.
O=C(NC1(C(F)(F)F)NC(=O)N(Cc2ccco2)C1=O)c1cccs1 (centres undefined)	.	.	20774	.	.	.
O=C(O)CSc1nnc(-c2ccncc2)n1CCc1ccccc1	.	.	22072	.	.	.
CN1CCC(OC(=O)c2ccc(Br)cc2)CC1	.	.	21548	.	.	.
Cc1ccc(S(=O)(=O)Nc2ccc(C(=O)N3CCCC3)cc2)cc1	.	.	.	.	.	.

Assay outcomes from PubChem BioAssay.
